# Laboratory results taken from PubChem BioAssay (NCI).
# This is part of a sample that, as a whole, favours compounds with a hit. Of some 79,000 tested, about 15% had one in any assay. Activity calls are given as the source filed them. No stated cut-off is given here; in the data, active means growth inhibition above about 70%; inactive means the rest.
# Experiment: NCI Yeast Anticancer Drug Screen. Data for the mlh1 strain (AID 171);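 further: 0% = growth of vehicle-treated control cultures of the same strain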
# Conditions: S. cerevisiae mlh1 strain growth inhibition, hits give high values
# Procedure: Growth inhibition of yeast strains with defined genetic alterations is measured as a screen for potential anti-cancer activity. Selected strains with alterations in DNA damage repair or cell cycle control were exposed to compounds and growth inhibition was measured relative to vehicle treated controls. The strain used in this assay is mlh1
SMILES,growth inhibition (at 1.2 µM),growth inhibition (at 3.7 µM),growth inhibition (at 11.0 µM),growth inhibition (at 33.0 µM),growth inhibition (at 100.0 µM)
O/N=c1/ccn(O)c2ccccc12,2% (inactive),15% (inactive),30% (inactive),53% (inactive),83% (active)
CCN(CC)CCNc1ccc2nc(C)n3c4ccc(OC)cc4c(=O)c1c23,36% (inactive),27% (inactive),18% (inactive),26% (inactive),16% (inactive)
CCOC(=O)/C(=C\c1ccc(F)cc1)C(C)=O,2% (inactive),42% (inactive),88% (active),97% (active),97% (active)
CCN(CC)CC(=O)c1ccc2cc(Cl)c3ccccc3c2c1,12% (inactive),23% (inactive),99% (active),99% (active),98% (active)
COC(=O)C(=O)c1c(-c2ccc(Cl)c(Cl)c2)[nH]c2[nH]n(-c3ccccc3)c(=O)c2c1=O,-2% (inactive),-3% (inactive),36% (inactive),57% (inactive),57% (inactive)
CC(C)(C)c1ccc2c(c1)C(=O)c1ccccc1C2=O,-15% (inactive),-10% (inactive),-10% (inactive),-10% (inactive),12% (inactive)
OC(CC(O)(C(F)(F)F)C(F)(F)F)c1ccc(C(O)CC(O)(C(F)(F)F)C(F)(F)F)cc1 (stereo not given),19% (inactive),11% (inactive),90% (active),99% (active),99% (active)
COc1ccc(N=c2cc(-c3ccccc3)oc3ccccc23)cc1,0% (inactive),-1% (inactive),-1% (inactive),-4% (inactive),-5% (inactive)
